Most compounds without a hit are left out; they make up all but 8% or so of the library.
KB-V1 cytotox: kills drug-selected multidrug resistant KB-V1 cells; Potency, µM (doses to about 46.1 µM), usual class: cytotoxic; 400,000 compounds, 3.4% hits; KB-V1 MDR cells viability, CellTiter-Glo, 72 h; further: on the % scale 0 is the no-effect control and ±100 the full control effect; nearly all actives have a fitted effect of over 60% in size
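Cytotoxicity toward P-gp-expressing KB-V1 cells was determined as loss of CellTiter-Glo luminescence after 72 h at 37 degrees C. Compounds were tested in quantitative HTS format across a concentration range, with curves fitted to normalized data.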
MCF10A rerep: DNA re-replication induction in MCF 10a cells; MCF 10A DNA re-replication, Hoechst nuclear intensity, 48 h; Potency, µM (highest dose often 46.1 µM), inactives show at the highest dose activity, positive = re-replication, usual class: activators; 350,000 compounds, 2.9% hits; AID 624296; further: % of control where 0% means no effect; nearly all actives have a fitted effect of over 50% in size
SW480 rereplic: inducers of DNA re-replication in SW480 colon cancer cells; SW480 DNA re-replication, Hoechst DNA content imaging, 48 h; Potency, µM (doses to about 46.1 µM), without a hit: at the top dose re-replication activation, usual class: activators; 340,000 compounds, 1.8% hits; AID 624297; further: % of control where 0% means no effect; nearly all actives have a fitted effect of over 55% in size
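Per well, 250 cells were exposed to pinned compound for 48 hr. Nuclear DNA was visualised with Hoechst (40 min, 37 C) and total object intensity recorded by fluorescence scanning.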
HT1080 IDH1KD tx: HT-1080 IDH1 knockdown cell toxicity (counter line); AID 686971; 360,000 compounds, 2% hits; HT-1080 IDH1 knockdown viability, ATP luminescence, 48 h; Potency, µM (top dose mostly 46.1 µM), inactives show at the top dose activity, negative = toxicity, hits mostly cytotoxic;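 further: 0% = DMSO wells and -100% = cell-free medium wells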
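Knockdown cells (IDH1KD HT-1080) received compounds 2 h after plating at 750 cells/well and were kept 48 h at 37 °C in 5% FBS RPMI. A CellTiter-Glo luminescence read gave % activity for curve fitting.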
HT1080NT lethal: kills 2HG-producing HT-1080-NT fibrosarcoma cells; 360,000 compounds, 1.6% hits; Potency, µM (titrated, usually from 46.1 µM), inactives show at the highest dose activity, negative = less viability, usual class: cytotoxic; HT-1080-NT fibrosarcoma viability, CellTiter-Glo ATP luminescence, 48 h;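 further: NT is the 2HG producing partner of a matched IDH1 knockdown line; 0% = DMSO-treated cells and -100% = media-only wells without cells; nearly all actives have a fitted effect of over 55% in size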
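Fibrosarcoma NT cells, 750 per well in 5% FBS RPMI, were exposed to compound for 48 hours. Viability: CellTiter-Glo luminescence.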
KB-3-1 tox: KB-3-1 parental cell cytotoxicity. 400,000 compounds, 1.4% hits. Potency, µM (titrated, usually from 46.1 µM), most hits filed as cytotoxic. KB-3-1 viability, CellTiter-Glo ATP luminescence, 72 h. AID 1347075; further: on the % scale 0 is the no-effect control and ±100 the full control effect; nearly all actives have a fitted effect of over 60% in size
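Screening of KB-3-1 cells (DMEM, 10% FBS, phenol-red free) ran from lowest to highest compound concentration; after 72 h at 37 °C viability was read luminescently and curves fitted.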
An asterisk follows results filed as active; i = inactive; ? = inconclusive; . = not tested or not shown; [ ] = another dose, or the depositor's remark. The call rests on the fitted dose curve; in most records, active means well fitted curve in the direction sought with a large enough effect; inconclusive means small, poorly fitted or top-dose-only effect, or another doubt; inactive means no such curve, though single readings can be large; an effect the other way counts as inactive or inconclusive. Potency means the concentration at half of the fitted maximal effect.

SMILES	KB-V1 cytotox	MCF10A rerep	SW480 rereplic	HT1080 IDH1KD tx	HT1080NT lethal	KB-3-1 tox
O=C(N/N=C/c1cc(Br)ccc1OC(=O)c1ccc(Br)cc1)c1ccncc1	i	10.1%	?	?	20.6µM*	?
Cc1cccn2c(=O)c3cc(C(=O)NC4CCCC4)n(C)c3nc12	i	13µM*	4.61µM*	?	?	10.3µM*
CCc1cc(-c2[nH]ncc2-c2ccc(OC)cc2)c(O)cc1O	?	-22.9%	11.1%	?	?	?
COc1ccc(-c2nnc(N3CCOCC3)c3ccccc23)cc1	i	5.2%	?	9.0%	14.8%	i
Cc1ccc2c(=O)c(C(=O)c3ccc(F)cc3)cn(CC(=O)NCCc3ccccc3)c2n1	i	.	.	.	.	i
CCn1c(=N)c(C(=O)NC)cc2c(=O)n3cccc(C)c3nc21	i	?	12.6µM*	-0.6%	-22.7%	i
CC(=Nc1ccccc1)C1=C(O)CCCC1=O	i	2.5%	-12.1%	23.7%	6.2%	i
COc1cccc(C2CNC3(CCCC(C)C3)c3[nH]c4ccccc4c32)c1OC (stereo not given)	?	18.4µM*	95.1%	?	?	i
O=C(c1cc2cc(Br)ccc2o1)N1CCCC1	i	-5.4%	-0.1%	3.6%	9.1%	i
O=C1/C(=N\S(=O)(=O)c2cccs2)C([n+]2ccccc2)=C([O-])c2ccccc21	i	17.5%	11.6µM*	-0.3%	?	6.51µM*
CS(=O)(=O)N(CC(=O)N1CCN(c2ccc(F)cc2)CC1)c1cccc(Cl)c1	9.2µM*	6.5%	-4.2%	-15.0%	-19.2%	i
CC1(C)CC(=O)CC2(C1)NCC(c1ccccc1)c1c2[nH]c2ccccc12 (stereo not given)	i	2.8%	-21.4%	-19.8%	-4.7%	i
NC(=O)c1sc2nc(-c3ccccc3)ccc2c1N	5.8µM*	5.0%	?	24.2%	27.5%	?
CCOC(=O)[C@H]1[C@H]2COc3ccc(Cl)cc3[C@@H]2N2C(=O)[C@@H](CO)NC(=O)[C@@]12C	i	14.8%	-10.2%	-0.4%	20.4%	i
Cc1nc(-[n+]2nc(-c3ccncc3)nn2-c2ccccc2)sc1C	?	.	.	10.3µM*	25.9µM*	?
Clc1ccc(CNc2ncnc3nc[nH]c23)cc1	i	.	.	.	.	i
ClCC1=Nc2ccccc2Cc2ccccc21	i	11.1%	3.6%	7.1%	-10.6%	i
Cc1ccc(C)c(CN2CCC(CNC(=O)Nc3ccc(F)c(Cl)c3)CC2)c1	i	25.9µM*	18.4µM*	18.4µM*	25.9µM*	?
CCOc1ccc(C2C(C(N)=O)=C(C)Nc3nc(SCc4ccccc4F)nn32)cc1 (stereo not given)	?	.	.	.	.	i
O=C1N=C2SCCN2/C1=C\c1ccc(Cl)cc1	?	18.4µM*	1.7%	?	?	i
Cc1cccc(C)c1NC(=O)COC(=O)c1cc(-c2cccnc2)nc2ccccc12	i	11.6µM*	-0.2%	0.6%	6.0%	i
Cc1ccc2c(c1)c1c(n2CC(O)Cn2c(C)nc3ccccc32)/C(=N\O)CCC1 (stereo not given)	?	?	-1.5%[9.22 µM]	?	20.6µM*	?
COc1ccc(-n2ncc3c(NCc4ccc5c(c4)OCO5)ncnc32)cc1	i	7.3%	-2.4%	-17.8%	4.2%	i
CCOC(=O)c1cccc(S(=O)(=O)N(CCO)Cc2cc3cc(OC)ccc3[nH]c2=O)c1	?	?	2.3%	-12.6%	-12.2%	i
CCOC(=O)/C(=N\Nc1cccc(C(F)(F)F)c1)N(CCOC)CCOC	23.1µM*	8.2%	-0.1%	-4.8%	8.7%	i
SMILES	KB-V1 cytotox	MCF10A rerep	SW480 rereplic	HT1080 IDH1KD tx	HT1080NT lethal	KB-3-1 tox
CCc1cc(-c2nnn(CCC3COCCO3)c2CC)ccc1-c1cn(CCc2c[nH]c3ccccc23)nn1 (stereo not given)	i	.	.	?	-35.3%	i
CCC1Oc2ccc(C)cc2N(CC(=O)N(Cc2ccc(C)o2)C2CC(C)(C)NC(C)(C)C2)C1=O (stereo not given)	?	1.3%	?	?	16.4µM*	?
O=C(Nc1ccccc1C(F)(F)F)c1ccc(CN2CCC(Cc3ccccc3)CC2)cc1	?	21.7%	?	23.1µM*	16.4µM*	?
Cc1cccc(N2CCN(S(=O)(=O)c3ccc4c(c3)CCC(=O)N4)CC2C)c1 (stereo not given)	14.6µM*	?	18.1%	-27.3%	-13.0%	i
O=C(NCc1ccc(S(=O)(=O)NC2CCCCC2)s1)c1ccccc1	?	?	?	-2.3%	-7.1%	i
COc1ccccc1CNC(=O)[C@H](C)NC(=O)[C@@H]1Cc2ccccc2CN1	i	1.3%	?	6.4%	-2.8%	i
O=C(c1ccncc1)N1N=C(c2ccc(Br)cc2)CC1c1ccccc1O (stereo not given)	20.6µM*	?	6.1%	?	?	i
CSc1ncnc2[nH]ccc12	i	0.3%	2.4%	-9.6%	-1.4%	i
O=C1N/C(=N\c2ccccn2)SC1Cc1ccc(Cl)cc1 (stereo not given)	i	?	-13.6%	-15.2%	-14.1%	i
Cc1ccc(Cl)cc1N1CCN(C(=O)Cn2c(-c3cccs3)cc3cc(F)ccc32)CC1	i	.	.	.	.	i
O=C(c1ccccc1)N1N=C(c2ccccc2)CC1c1ccc2nccnc2c1 (stereo not given)	7.31µM*	15.4%	0.0%	0.9%	5.4%	i
CNS(=O)(=O)c1cccc(C(=O)OCC(=O)c2ccc3[nH]c(=O)[nH]c3c2)c1	.	1.0%	0.8%	-13.8%	0.0%	.
COc1cccc(-c2nn(C)c3sc(C(=O)Nc4ccc5c(c4)OCCO5)cc23)c1	18.4µM*	?	12.4%	-27.5%	-19.7%	i
CC(=O)NCc1ccc(C(=O)CCl)cc1	i	?	?	?	-4.8%	i
CC(C)N(Cc1ccccc1)C(=O)Cn1ncc2c3ccccc3n(Cc3ccccc3)c2c1=O	i	.	.	.	.	i
COc1cc(C(=O)Oc2cccc(/C=N/NC(=O)c3cccnc3)c2)cc(OC)c1OC	i	-7.5%	?	18.4µM*	?	i
Cc1ccc(NC(=O)Cn2c(=O)n(-c3ccccc3)c(=O)c3ccc(C(=O)NCc4ccc5c(c4)OCO5)cc32)c(C)c1	?	.	.	.	.	i
COc1cc(/C=C/C(C)=O)cc(OC)c1OC	i	?	-7.5%	0.2%	-8.5%	23.1µM*

Screening data (PubChem)
